Measured values published in PubChem BioAssay (NCI).
About 83,000 compounds went through this panel and 20% of them were active in at least one assay; those are over-represented in the sample as a whole.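 Activity criterion: percent growth below 10, measured after cells in 96-well plates were exposed to a single compound concentration for 48 hours.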 Unmarked numbers belong to inactive results.

system: MDA-MB-468 breast; assay: NCI-60 one-dose screen, 48 h (100 = growth as untreated, 0 = no growth, -100 = all killed); conditions: 10 µM unless noted

SMILES | growth [%]
COc1cc2c(Nc3ccc(S(N)(=O)=O)cc3)ncnc2c(OC)c1OC | 84
O=C1NC(=O)c2c(CCCSc3nc4ccccc4c(=O)n3CCc3ccccc3)cccc21 | 112
O=C(/C=C\c1ccccc1)N1c2ccccc2CC1c1c[nH]c2ccccc12 (configuration not stated) | 80.6
CCC[S@](=O)c1ccc2nc(NC(=O)OC)[nH]c2c1 | 94.1
CCC(CC)C(=O)OC(C)COc1ccc(C(C)(C)C)cc1 (configuration not stated) | 94.6
CCCC(c1nnnn1C1CCCCC1)N1CCN(C(=O)c2ccco2)CC1 (configuration not stated) | 15.2
C=C(C)[C@@H]1CC[C@]2(C(=O)O)CC[C@]3(C)[C@H](CC[C@@H]4[C@@]5(C)C[C@@H](CC#Cc6ccccc6)C(=O)C(C)(C)[C@@H]5CC[C@]43C)[C@@H]12 | 19.8
